# Measurements from paper PMC7862700, “An all-to-all approach to the identification of sequence-specific readers for epigenetic DNA modifications on cytosine”.
# What was measured:
# Assay in all cases: DAPPL (digital affinity profiling via proximity ligation, sequencing); 10 mM Tris-HCl pH 7.5, 50 mM NaCl, 1 mM DTT, 4% glycerol, room temperature, 30 min; GST-TFs on glutathione beads, 16-mer random dsDNA library, 0.1% formaldehyde crosslink after washing; high values mean tight binding
# FEV = biological target: T1, FEV (Homo sapiens, UniProt Q99581 1-238); details: protein: recombinant; tags: N-terminal GST; dsDNA, one strand shown
# T1 sequence: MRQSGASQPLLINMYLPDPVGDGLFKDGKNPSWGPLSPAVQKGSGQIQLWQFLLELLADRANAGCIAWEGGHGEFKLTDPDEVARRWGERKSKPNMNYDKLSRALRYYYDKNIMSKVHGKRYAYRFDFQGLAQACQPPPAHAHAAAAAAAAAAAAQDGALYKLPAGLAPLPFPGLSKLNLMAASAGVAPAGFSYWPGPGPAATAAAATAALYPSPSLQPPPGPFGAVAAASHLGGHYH
# Procedure, shortened: (§1)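 A tag-only sample was pooled with DNA-barcoded human transcription factors that had been expressed in yeast as GST fusions and captured on glutathione beads. The pools were incubated for 30 min at room temperature with 200 nmole of a random double-stranded 16-mer DNA library in Tris/NaCl/DTT/glycerol buffer, then washed, crosslinked with 0.1% formaldehyde, proximity-ligated (BsaI/T4 ligase, 1 h, 37 °C), PCR-amplified and sequenced on an Illumina NextSeq500. Binding signal is each hexamer's read frequency for a factor divided by its frequency for the tag-only sample.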
# ETV5 = ETV5 (Homo sapiens, UniProt P41161 1-510); details: protein: recombinant; tags: N-terminal GST; dsDNA, one strand shown
# Sequence of ETV5 (P41161 whole entry): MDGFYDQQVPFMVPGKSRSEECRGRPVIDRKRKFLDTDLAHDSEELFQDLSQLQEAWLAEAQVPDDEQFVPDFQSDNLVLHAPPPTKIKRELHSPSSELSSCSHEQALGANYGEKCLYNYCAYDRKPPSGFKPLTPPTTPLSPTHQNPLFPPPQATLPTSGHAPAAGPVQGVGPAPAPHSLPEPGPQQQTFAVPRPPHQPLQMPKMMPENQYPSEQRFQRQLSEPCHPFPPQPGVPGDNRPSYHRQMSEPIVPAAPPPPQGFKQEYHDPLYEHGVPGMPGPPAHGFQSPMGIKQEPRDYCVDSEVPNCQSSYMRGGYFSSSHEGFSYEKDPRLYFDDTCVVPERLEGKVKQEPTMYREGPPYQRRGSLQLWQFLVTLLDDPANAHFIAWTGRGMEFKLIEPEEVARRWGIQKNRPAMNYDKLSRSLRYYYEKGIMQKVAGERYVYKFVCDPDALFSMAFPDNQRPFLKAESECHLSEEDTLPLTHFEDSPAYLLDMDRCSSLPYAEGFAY
# Procedure, shortened: as §1
# HSF1 = HSF1 (Homo sapiens, UniProt Q00613 1-529); details: protein: recombinant; tags: N-terminal GST; chain copies: 3; dsDNA, one strand shown
# Sequence of HSF1 (Q00613 whole entry): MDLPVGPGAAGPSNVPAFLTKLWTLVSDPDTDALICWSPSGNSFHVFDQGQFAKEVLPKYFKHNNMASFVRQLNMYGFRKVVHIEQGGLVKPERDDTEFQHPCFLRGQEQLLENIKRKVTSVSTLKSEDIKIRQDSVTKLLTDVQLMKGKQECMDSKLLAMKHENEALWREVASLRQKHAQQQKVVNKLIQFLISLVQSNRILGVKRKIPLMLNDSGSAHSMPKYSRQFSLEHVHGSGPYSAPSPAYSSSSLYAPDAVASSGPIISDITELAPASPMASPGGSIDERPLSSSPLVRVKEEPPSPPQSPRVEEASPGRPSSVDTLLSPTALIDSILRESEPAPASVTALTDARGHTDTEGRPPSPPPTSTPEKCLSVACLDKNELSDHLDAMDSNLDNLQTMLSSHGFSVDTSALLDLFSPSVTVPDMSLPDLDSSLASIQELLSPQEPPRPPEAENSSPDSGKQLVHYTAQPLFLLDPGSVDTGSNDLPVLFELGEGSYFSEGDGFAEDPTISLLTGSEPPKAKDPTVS
# Procedure, shortened: as §1
# SPIC = biological target: T2, SPIC (Homo sapiens, UniProt Q8N5J4 1-248); details: protein: recombinant; tags: N-terminal GST; dsDNA, one strand shown
# T2 sequence: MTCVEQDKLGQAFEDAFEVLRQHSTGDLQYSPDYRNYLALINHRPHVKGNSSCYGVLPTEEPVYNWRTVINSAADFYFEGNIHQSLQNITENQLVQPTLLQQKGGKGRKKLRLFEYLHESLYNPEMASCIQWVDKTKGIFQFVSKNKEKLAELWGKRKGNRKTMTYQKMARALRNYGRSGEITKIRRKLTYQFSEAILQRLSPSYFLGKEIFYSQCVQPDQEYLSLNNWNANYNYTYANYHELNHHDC
# Procedure, shortened: as §1
# ELF4 = ELF4 (Homo sapiens, UniProt Q99607 1-663); details: protein: recombinant; tags: N-terminal GST; dsDNA, one strand shown
# Sequence of ELF4 (Q99607 whole entry): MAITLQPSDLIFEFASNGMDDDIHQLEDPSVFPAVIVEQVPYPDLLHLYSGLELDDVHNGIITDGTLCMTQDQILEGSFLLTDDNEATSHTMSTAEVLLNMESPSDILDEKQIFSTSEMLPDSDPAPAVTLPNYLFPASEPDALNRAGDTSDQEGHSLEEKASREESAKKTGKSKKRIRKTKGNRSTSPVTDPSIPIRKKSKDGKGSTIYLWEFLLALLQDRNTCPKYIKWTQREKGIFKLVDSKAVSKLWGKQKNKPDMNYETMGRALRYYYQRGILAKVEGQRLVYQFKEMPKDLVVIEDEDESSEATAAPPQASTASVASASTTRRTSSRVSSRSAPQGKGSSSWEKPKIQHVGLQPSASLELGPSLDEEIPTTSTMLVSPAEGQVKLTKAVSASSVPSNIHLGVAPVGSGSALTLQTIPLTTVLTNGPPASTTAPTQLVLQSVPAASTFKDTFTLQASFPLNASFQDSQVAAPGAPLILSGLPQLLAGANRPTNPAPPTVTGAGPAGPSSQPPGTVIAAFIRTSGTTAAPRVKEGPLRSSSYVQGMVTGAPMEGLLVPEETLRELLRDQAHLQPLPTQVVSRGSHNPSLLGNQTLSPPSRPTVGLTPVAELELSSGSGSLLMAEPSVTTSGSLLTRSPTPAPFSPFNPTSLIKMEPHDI
# Procedure, shortened: as §1
# ELK4 = biological target: T3, ELK4 (Homo sapiens, UniProt P28324-2 1-405); details: protein: recombinant; tags: N-terminal GST; dsDNA, one strand shown
# T3 sequence: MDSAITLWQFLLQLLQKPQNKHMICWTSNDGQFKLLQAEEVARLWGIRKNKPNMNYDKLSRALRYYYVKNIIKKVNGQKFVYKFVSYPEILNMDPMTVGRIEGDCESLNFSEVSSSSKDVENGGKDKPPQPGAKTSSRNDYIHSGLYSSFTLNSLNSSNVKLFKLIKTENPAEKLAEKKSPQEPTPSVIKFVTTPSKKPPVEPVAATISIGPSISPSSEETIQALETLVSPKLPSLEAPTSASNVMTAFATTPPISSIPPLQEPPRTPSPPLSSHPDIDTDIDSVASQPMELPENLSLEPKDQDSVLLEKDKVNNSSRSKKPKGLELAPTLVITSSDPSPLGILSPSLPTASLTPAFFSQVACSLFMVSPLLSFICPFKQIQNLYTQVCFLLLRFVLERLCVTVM
# Procedure, shortened: as §1
# ETV2 = biological target: T4, ETV2 (Homo sapiens, UniProt O00321 1-342); details: protein: recombinant; tags: N-terminal GST; dsDNA, one strand shown
# T4 sequence: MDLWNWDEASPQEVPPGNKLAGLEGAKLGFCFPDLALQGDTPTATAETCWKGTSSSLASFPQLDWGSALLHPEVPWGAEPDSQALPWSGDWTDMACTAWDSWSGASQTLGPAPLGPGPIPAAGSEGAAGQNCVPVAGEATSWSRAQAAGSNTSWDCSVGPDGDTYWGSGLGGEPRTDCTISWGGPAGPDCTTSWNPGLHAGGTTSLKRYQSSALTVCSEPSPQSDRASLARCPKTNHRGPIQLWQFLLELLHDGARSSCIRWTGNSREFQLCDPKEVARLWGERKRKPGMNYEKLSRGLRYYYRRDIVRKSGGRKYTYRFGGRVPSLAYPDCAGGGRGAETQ
# Procedure, shortened: as §1
# ELF3 = biological target: T5, ELF3 (Homo sapiens, UniProt P78545 1-371); details: protein: recombinant; tags: N-terminal GST; dsDNA, one strand shown
# T5 sequence: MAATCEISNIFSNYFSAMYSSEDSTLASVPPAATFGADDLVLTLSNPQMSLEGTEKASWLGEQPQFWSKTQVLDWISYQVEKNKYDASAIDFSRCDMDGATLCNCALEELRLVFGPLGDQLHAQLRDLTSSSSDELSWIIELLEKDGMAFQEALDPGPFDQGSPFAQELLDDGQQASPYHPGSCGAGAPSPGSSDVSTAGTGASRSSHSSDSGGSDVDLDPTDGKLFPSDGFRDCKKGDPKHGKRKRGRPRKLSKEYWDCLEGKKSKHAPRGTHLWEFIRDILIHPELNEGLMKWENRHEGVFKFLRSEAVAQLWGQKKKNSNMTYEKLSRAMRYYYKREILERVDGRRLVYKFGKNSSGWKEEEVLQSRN
# Procedure, shortened: as §1
# CRX = CRX (Homo sapiens, UniProt O43186 1-299); details: protein: recombinant; tags: N-terminal GST; dsDNA, one strand shown
# Sequence of CRX (O43186 whole entry): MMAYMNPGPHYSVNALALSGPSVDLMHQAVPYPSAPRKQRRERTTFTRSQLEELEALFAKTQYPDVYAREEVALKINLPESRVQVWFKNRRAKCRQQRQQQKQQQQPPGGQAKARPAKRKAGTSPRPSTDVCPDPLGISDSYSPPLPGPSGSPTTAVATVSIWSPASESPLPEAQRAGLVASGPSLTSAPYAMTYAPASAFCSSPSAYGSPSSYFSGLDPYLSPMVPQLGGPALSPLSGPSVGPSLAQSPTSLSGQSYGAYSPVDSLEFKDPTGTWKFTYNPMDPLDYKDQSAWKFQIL
# Procedure, shortened: as §1
# ETV1 = ETV1 (Homo sapiens, UniProt P50549 1-477); details: protein: recombinant; tags: N-terminal GST; dsDNA, one strand shown
# Sequence of ETV1 (P50549 whole entry): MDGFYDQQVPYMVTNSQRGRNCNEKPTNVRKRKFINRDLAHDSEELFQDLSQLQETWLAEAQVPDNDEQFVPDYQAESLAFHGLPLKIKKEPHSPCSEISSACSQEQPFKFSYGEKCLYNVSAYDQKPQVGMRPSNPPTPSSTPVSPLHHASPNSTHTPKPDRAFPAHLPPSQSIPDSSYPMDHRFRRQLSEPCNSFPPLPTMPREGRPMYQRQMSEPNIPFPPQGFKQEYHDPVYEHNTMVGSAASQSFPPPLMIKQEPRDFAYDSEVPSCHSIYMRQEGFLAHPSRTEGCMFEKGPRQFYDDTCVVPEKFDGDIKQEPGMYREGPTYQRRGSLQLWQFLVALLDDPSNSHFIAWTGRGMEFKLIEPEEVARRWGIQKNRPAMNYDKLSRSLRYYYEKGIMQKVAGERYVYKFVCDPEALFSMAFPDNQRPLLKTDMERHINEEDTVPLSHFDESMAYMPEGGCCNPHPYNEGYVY
# Procedure, shortened: as §1
# ERF = biological target: T6, ERF (Homo sapiens, UniProt P50548 1-548); details: protein: recombinant; tags: N-terminal GST; dsDNA, one strand shown
# T6 sequence: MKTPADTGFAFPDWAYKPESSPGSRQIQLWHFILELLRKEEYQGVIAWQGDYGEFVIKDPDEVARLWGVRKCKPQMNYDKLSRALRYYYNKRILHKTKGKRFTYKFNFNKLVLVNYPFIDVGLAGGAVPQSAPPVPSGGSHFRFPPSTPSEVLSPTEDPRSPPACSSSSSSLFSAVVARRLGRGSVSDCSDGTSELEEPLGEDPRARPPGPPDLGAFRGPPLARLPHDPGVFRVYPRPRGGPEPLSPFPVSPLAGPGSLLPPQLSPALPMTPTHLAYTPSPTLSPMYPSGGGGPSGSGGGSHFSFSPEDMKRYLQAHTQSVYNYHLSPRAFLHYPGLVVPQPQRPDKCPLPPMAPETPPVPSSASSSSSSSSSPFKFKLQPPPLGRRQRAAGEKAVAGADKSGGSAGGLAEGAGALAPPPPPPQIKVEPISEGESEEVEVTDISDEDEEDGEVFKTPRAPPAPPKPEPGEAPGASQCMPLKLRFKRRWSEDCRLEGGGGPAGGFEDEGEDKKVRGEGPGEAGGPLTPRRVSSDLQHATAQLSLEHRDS
# Procedure, shortened: as §1
# ETV3L = biological target: T7, ETV3L (Homo sapiens, UniProt Q6ZN32 1-361); details: protein: recombinant; tags: N-terminal GST; dsDNA, one strand shown
# T7 sequence: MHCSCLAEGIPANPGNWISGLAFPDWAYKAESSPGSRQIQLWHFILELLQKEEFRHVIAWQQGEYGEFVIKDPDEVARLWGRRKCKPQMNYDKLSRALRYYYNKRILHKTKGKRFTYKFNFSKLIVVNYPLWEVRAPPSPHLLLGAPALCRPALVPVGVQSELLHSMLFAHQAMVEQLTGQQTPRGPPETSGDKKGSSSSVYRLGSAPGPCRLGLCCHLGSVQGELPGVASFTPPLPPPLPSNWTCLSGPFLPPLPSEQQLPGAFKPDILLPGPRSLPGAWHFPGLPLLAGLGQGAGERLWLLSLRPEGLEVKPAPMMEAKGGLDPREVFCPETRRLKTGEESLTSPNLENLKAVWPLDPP
# Procedure, shortened: as §1
# ETS2 = biological target: T8, ETS2 (Homo sapiens, UniProt P15036 1-469); details: protein: recombinant; tags: N-terminal GST; dsDNA, one strand shown
# T8 sequence: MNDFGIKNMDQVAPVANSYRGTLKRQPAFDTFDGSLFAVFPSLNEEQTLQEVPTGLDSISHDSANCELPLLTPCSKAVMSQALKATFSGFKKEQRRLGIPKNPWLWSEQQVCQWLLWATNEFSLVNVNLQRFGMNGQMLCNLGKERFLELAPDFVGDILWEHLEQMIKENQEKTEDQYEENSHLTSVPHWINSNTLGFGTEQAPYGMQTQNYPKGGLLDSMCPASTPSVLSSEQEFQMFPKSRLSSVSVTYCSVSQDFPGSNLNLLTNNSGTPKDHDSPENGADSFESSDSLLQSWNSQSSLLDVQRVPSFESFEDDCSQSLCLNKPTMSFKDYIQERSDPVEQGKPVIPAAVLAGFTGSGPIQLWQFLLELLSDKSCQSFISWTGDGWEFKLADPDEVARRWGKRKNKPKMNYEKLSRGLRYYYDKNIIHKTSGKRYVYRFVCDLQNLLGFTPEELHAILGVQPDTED
# Procedure, shortened: as §1
# SPDEF = biological target: T9, SPDEF (Homo sapiens, UniProt O95238 1-335); details: protein: recombinant; tags: N-terminal GST; dsDNA, one strand shown
# T9 sequence: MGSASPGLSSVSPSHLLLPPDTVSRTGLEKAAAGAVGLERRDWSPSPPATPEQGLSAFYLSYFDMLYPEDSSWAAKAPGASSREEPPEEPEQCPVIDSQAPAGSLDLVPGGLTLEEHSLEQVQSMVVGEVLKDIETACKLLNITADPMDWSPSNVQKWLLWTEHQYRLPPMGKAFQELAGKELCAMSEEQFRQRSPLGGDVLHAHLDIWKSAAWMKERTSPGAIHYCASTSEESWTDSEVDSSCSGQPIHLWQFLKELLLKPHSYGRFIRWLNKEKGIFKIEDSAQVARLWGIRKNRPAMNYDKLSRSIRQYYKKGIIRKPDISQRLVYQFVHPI
# Procedure, shortened: as §1
# ETV7 = biological target: T10, ETV7 (Homo sapiens, UniProt Q9Y603 1-341); details: protein: recombinant; tags: N-terminal GST; dsDNA, one strand shown
# T10 sequence: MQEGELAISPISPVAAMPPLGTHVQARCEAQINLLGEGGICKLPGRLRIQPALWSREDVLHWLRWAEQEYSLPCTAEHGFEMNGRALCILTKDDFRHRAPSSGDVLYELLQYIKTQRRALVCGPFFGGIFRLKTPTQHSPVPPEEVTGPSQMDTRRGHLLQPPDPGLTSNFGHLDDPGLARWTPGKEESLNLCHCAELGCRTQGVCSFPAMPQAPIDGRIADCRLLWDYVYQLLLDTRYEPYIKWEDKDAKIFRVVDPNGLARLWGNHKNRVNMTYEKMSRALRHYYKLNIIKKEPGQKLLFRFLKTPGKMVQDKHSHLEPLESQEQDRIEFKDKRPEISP
# Procedure, shortened: as §1
# ELF5 = biological target: T11, ELF5 (Homo sapiens, UniProt Q9UKW6-2 1-255); details: protein: recombinant; tags: N-terminal GST; dsDNA, one strand shown
# T11 sequence: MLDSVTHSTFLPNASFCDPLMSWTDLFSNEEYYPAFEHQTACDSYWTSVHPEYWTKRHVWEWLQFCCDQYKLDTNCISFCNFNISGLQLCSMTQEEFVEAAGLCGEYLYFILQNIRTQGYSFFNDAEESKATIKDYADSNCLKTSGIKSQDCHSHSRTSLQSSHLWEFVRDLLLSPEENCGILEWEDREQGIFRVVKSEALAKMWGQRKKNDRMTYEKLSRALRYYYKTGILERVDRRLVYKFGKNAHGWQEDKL
# Procedure, shortened: as §1
# ETV3 = biological target: T12, ETV3 (Homo sapiens, UniProt P41162-2 1-143); details: protein: recombinant; tags: N-terminal GST; dsDNA, one strand shown
# T12 sequence: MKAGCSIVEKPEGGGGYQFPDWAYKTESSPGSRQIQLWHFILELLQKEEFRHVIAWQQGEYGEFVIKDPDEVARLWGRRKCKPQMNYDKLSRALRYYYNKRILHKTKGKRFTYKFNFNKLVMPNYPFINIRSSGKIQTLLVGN
# Procedure, shortened: as §1
# ETV6 = ETV6 (Homo sapiens, UniProt P41212 1-452); details: protein: recombinant; tags: N-terminal GST; dsDNA, one strand shown
# Sequence of ETV6 (P41212 whole entry): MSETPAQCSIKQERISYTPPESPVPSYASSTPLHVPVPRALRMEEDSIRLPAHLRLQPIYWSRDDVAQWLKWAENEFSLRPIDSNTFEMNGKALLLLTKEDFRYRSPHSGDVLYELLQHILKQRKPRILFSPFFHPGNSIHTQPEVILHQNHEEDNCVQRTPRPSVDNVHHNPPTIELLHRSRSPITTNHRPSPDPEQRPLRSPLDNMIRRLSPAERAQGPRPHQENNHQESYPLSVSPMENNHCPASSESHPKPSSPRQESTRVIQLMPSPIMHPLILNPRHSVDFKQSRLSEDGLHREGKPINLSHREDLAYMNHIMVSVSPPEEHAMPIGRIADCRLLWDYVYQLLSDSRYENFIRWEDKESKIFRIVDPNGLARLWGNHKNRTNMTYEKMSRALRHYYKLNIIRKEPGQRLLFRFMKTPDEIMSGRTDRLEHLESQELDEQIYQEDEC
# Procedure, shortened: as §1
sequence,measurement,setting,value
TGGTAT,binding signal,FEV,"1.26 fold enrichment (6-mer frequency, TF over GST control)"
same,binding signal,ETV5,"1.37 fold enrichment (6-mer frequency, TF over GST control)"
same,binding signal,HSF1,"1.35 fold enrichment (6-mer frequency, TF over GST control)"
same,binding signal,SPIC,"1.39 fold enrichment (6-mer frequency, TF over GST control)"
same,binding signal,ELF4,"1.42 fold enrichment (6-mer frequency, TF over GST control)"
same,binding signal,ELK4,"1.47 fold enrichment (6-mer frequency, TF over GST control)"
same,binding signal,ETV2,"1.33 fold enrichment (6-mer frequency, TF over GST control)"
same,binding signal,ELF3,"1.45 fold enrichment (6-mer frequency, TF over GST control)"
same,binding signal,CRX,"1.39 fold enrichment (6-mer frequency, TF over GST control)"
same,binding signal,ETV1,"1.37 fold enrichment (6-mer frequency, TF over GST control)"
same,binding signal,ERF,"1.34 fold enrichment (6-mer frequency, TF over GST control)"
same,binding signal,ETV3L,"1.37 fold enrichment (6-mer frequency, TF over GST control)"
same,binding signal,ETS2,"1.33 fold enrichment (6-mer frequency, TF over GST control)"
same,binding signal,SPDEF,"1.42 fold enrichment (6-mer frequency, TF over GST control)"
same,binding signal,ETV7,"1.35 fold enrichment (6-mer frequency, TF over GST control)"
same,binding signal,ELF5,"1.37 fold enrichment (6-mer frequency, TF over GST control)"
same,binding signal,ETV3,"1.28 fold enrichment (6-mer frequency, TF over GST control)"
same,binding signal,ETV6,"1.31 fold enrichment (6-mer frequency, TF over GST control)"
